Measured values taken from PubChem BioAssay AID493169 (National Center for Advancing Translational Sciences (NCATS), 2011).
Inconclusive results are not listed. Unmarked numbers belong to inactive results. Activity calls are given as the source filed them. The call rests on the fitted dose curve; in most records, active means well fitted inhibition curve with a large enough effect; inconclusive means small, poorly fitted or top-dose-only effect; inactive means flat fitted curve, though single readings scatter.

Test: CHOP2 Reporter Counterscreen Assay for Inhibitors of Ubiquitin-specific Protease USP2a;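 further: activated enterokinase alone at 50 pM in a cell-free format rather than USP2a or CHOP2; nearly all actives have a fitted effect of over 55% in size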
Details: purified enterokinase, fluorogenic substrate, 485/531 nm; series mostly up to 38.3 µM; activity change, negative = inhibition: at the top concentration
Method in brief: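 Fluorescence (485/531 nm) read 10 min after adding 25nM reporter substrate to 50 pM activated EK preincubated 30 min RT with compound; Tris pH 8.0/CaCl2/CHAPS buffer. Data normalized to buffer-alone inhibition; concentration-response curves fitted.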
On the % scale 0 is the no-effect control and ±100 the full control effect; potency means the concentration at half of the fitted maximal effect.

With `COc1ccccc1C(=O)n1nc(-c2cccnc2)nc1NCc1ccccc1` the Potency was 1 µM (active).
With `O=C(NCCc1ccccc1)c1ccc2nc(-c3ccco3)c(-c3ccco3)nc2c1` the Potency was 5.01 µM (active).
In the case of `Cc1cc(/C=C2\C(=N)N3N=C(c4ccco4)SC3=NC2=O)c(C)n1Cc1ccccc1`, the Potency is reported as 7.08 µM (active).
With `Cc1ccc(N=C2NC(=O)/C(=C/C=C/c3ccco3)S2)cc1C` the Potency was 8.91 µM (active).

First: COc1ccccc1-c1nnc(SCC(=O)Nc2nc(-c3ccccc3)cs2)n1C
Second: Cc1ccc(C2=N/C(=C\c3c(C)nn(-c4ccccc4)c3N3CCCC3)C(=O)O2)cc1
The “activity change, negative = inhibition” value of the first is lower: -2.53% for the first, 16.3% for the second.

Compared with `COc1ccc(NC(=S)NC(=O)/C=C/c2ccco2)cc1`, `Cc1cc(=O)oc(C)c1C(=O)NCCc1ccccc1` is higher in “activity change, negative = inhibition” value: -2.95% for the first, 1.21% for the second.

Compared with `COCc1cc(C)nc(OCC(=O)N/N=C\c2cc(C)n(-c3cccc(C(F)(F)F)c3)c2C)c1C#N`, `CC(=O)N1c2c(cc(Br)cc2S(=O)(=O)NCc2cccnc2)CC1C` (configuration not stated) is higher in “activity change, negative = inhibition” value: -0.186% for the first, 2.91% for the second.

Going from `Cc1n[nH]c(C)c1S(=O)(=O)N1CCCC(C(=O)NC2CCCc3ccccc32)C1` (configuration not stated) to `Cc1cc(N2CCC(C(=O)NC3CC3)CC2)nc(-c2ccccc2)n1`, the “activity change, negative = inhibition” value falls from 0.0618% to -2.34%.

Going from `Cc1ccc(-c2c(C)n([O-])c3c([n+]2=O)CCC3)o1` to `Cc1c(O)c(CN2CCCC2)cc2c3c(c(=O)oc12)CCC3`, the “activity change, negative = inhibition” value falls from 3.46% to 1.28%.

Going from `O=C(NC1CCCC1)C1C2C=CC(C2)C1C(=O)N1CCOCC1` (configuration not stated) to `O=C(CNC(=O)C1CCCCC1)NC1=NCCS1`, the “activity change, negative = inhibition” value falls from 4.28% to 0.064%.

In the case of `O=C1c2ccccc2C(=O)N1CCC1=CCCCC1`, the “activity change, negative = inhibition” value is reported as -0.258%.
